# hERG WT inh: qHTS for Inhibitors of KCHN2 3.1: Wildtype qHTS | Voltage-gated inwardly rectifying potassium channel KCNH2 (Homo sapiens), Q12809 | U2OS, BacMam KCNH2, thallium flux FluxOr; stronger effect = lower value | activity change, % at 1.84 µM | 340,000 compounds, 0.37% hits;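 active = maximum activity change below -70%; inconclusive = maximum activity change between -70% and -50%; inactive = maximum activity change above -50%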; also: % is scaled to controls: 0 for no effect and ±100 for the full control effect
# Target sequence (Q12809 whole entry, looked up): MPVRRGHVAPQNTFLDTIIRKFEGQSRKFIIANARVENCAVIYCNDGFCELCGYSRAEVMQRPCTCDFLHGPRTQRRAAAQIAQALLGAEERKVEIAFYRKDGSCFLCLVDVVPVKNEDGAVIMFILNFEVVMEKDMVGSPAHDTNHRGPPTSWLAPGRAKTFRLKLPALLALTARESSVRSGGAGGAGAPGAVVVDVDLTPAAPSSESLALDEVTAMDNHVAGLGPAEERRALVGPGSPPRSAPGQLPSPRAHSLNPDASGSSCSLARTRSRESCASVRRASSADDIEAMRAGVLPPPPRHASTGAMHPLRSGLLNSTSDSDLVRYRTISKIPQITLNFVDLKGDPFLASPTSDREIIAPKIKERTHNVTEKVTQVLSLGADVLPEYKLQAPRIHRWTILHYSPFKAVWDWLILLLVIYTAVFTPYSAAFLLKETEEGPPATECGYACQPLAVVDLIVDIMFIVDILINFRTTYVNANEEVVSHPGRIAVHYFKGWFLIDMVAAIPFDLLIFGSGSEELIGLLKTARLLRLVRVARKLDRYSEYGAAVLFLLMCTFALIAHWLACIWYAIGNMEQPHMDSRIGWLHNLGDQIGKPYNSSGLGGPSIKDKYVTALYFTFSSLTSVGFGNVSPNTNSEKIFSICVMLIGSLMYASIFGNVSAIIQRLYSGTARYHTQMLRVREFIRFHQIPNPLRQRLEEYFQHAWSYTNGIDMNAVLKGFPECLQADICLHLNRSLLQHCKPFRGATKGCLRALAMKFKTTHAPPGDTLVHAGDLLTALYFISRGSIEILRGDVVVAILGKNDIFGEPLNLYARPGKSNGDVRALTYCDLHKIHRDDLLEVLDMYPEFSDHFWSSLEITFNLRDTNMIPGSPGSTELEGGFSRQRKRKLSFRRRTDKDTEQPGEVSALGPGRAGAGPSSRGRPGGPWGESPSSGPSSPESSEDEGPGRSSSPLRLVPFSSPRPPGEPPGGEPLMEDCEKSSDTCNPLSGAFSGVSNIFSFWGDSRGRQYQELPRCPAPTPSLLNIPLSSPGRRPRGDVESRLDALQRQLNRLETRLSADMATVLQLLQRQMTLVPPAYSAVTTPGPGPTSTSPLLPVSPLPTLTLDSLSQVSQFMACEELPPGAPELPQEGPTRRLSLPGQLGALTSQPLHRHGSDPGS
#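 U2OS cells were transduced with wild-type KCNH2 virus (2.03 x 10^8 / mL) for 4 h at room temperature, then cultured overnight at 37 C. Thallium flux was read with FluxOr dye. Rate constants were normalized to DMSO controls.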
# TRPV1 PAM: HTS Assay for Compounds that Act as Potentiators of the Vanilloid Receptor 1 | Transient receptor potential cation channel subfamily V member 1 (Homo sapiens), Q8NER1 | potentiation, % at 8.33 µM | TRPV1-expressing cells, Fluo-8 calcium influx, capsaicin EC20 potentiation | 320,000 compounds, 0.02% hits | AID 540277, 2011; in the data active = potentiation above about 80%; inconclusive = between about 30% and that limit; also: 0% is about no effect
#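 Cells expressing TRPV1 were dye-loaded with Fluo-8 and read kinetically: 10 s baseline, 3 min after compound (agonist portion), then 2 min after EC20 capsaicin (allosteric enhancer portion). Calcium-bound dye fluorescence at 480/520 nm.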
# TRPV1 ag: HTS Assay for Compounds that Act as Agonists of the Vanilloid Receptor 1; Transient receptor potential cation channel subfamily V member 1 (Homo sapiens), Q8NER1; TRPV1-expressing cells, Fluo-8 calcium influx, agonist mode; activation, % at 8.33 µM; 320,000 compounds, 0.19% hits; in the data active = activation above about 80%; inconclusive = between about 30% and that limit; also: 0% is about no effect
#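 TRPV1-expressing cells were cultured overnight at 35.5C and loaded with Fluo-8 calcium dye for 40 to 90 min at room temperature. After a 10 s baseline, compound was added and calcium influx was read kinetically for 3 min (ex 480/em 520 nm).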
# TRPML1 blocker: qHTS for Inhibitors of the Human Mucolipin Transient Receptor Potential 1 (TRPML1); activity change, negative = inhibition, % (concentration not given with the values); Mucolipin-1 (Homo sapiens), Q9GZU1; TRPML1-inducible cells, Ca2+ dye fluorescence, FDSS; stronger effect = lower value; inhibition of EC80 agonist-evoked calcium signal; 390,000 compounds, 0.02% hits; in the data active = activity change below about -50%; inconclusive = between about -30% and that limit;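 also: stimulus is agonist 54-4 at its EC80 concentration; % is scaled to controls: 0 for no effect and ±100 for the full control effect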
#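 Calcium fluorescence in TRPML1-DL cells induced overnight with Tet: a 110 s read after compound pin addition, then a 110 s antagonist read after challenge with 54-4 at 4 uM final (EC80).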
# TRPML1 ag: qHTS for Agonists of the Human Mucolipin Transient Receptor Potential 1 (TRPML1) | TRPML1-expressing cells, Ca2+ dye fluorescence, FDSS | Mucolipin-1 (Homo sapiens), Q9GZU1 | activation, % (test concentration not listed) | 410,000 compounds, 0.12% hits; in the data active = activation above about 50%; inconclusive = mostly about 30% to 49%; also: 0% is about no effect
#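 Kinetic FDSS Ca2+ read in Tet-induced TRPML1-DL cells (ABD Ca8 dye plus quencher, 45-90 min RT loading): baseline, then compound, then 110 s agonist window; EC80 agonist 54-4 at 4uM final added afterwards for a 110 s antagonist window.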
# KCNH2 3.1 inh: qHTS for Inhibitors of KCHN2 3.1: Mutant qHTS | Potassium voltage-gated channel subfamily H member 2, brain isoform KCNH2 3.1 (human) | U2OS KCNH2 3.1, thallium flux FluxOr; stronger effect = lower value | activity change, % (tested at about 1.8 µM) | 340,000 compounds, 0.95% hits | AID 720553, 2013;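 active = maximum activity change below -70%; inconclusive = maximum activity change from -70% to -50%; inactive = maximum activity change above -50%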;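 also: thallium influx rate constant from kinetic fluorescence after stimulation buffer; % is scaled to controls: 0 for no effect and ±100 for the full control effect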
#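 U2OS cells transduced with KCNH2 3.1 mutant virus (1.77 x 10^8 /mL, 4 h), plated overnight at 37 C, loaded 45 min with FluxOr dye plus Red40 quencher. Thallium flux rate constant from kinetic reads after stimulation buffer, normalised to controls.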
# Starred values were filed as active, the others as inactive; ? = inconclusive; nt = not tested or not shown. A selection: hits, their analogues and other compounds. The true share with any hit is near 1.3%.
SMILES,hERG WT inh,TRPV1 PAM,TRPV1 ag,TRPML1 blocker,TRPML1 ag,KCNH2 3.1 inh
Cc1ccc2nc(N(CCN(C)C)C(=O)/C=C/c3cccs3)sc2c1,-16,12,-4,28,1,-101*
O=C(Cn1cnc2ccccc2c1=O)Nc1nc2ccccc2s1,-3,-2,-1,3,1,-97*
CC(NCc1ccc(OCc2ccc(Cl)cc2)cc1)C(O)c1ccccc1 (configuration not stated),27,5,0,1,0,-34
O=C(CN1CCN(C(c2ccccc2)c2ccccc2)CC1)N1CCOCC1,11,-17,24,-4,0,-15
Cc1ccc(CSc2nnnn2C)cc1,2,-1,-1,12,0,-98*
CC(=O)Nc1ccc(N/C(N)=N/c2nc(C)cc(C)n2)cc1,-2,4,3,-2,1,1
O=C(Nc1ccc(C(F)(F)F)cc1)c1ccccc1,-15,14,82*,32,-1,-5
CCOc1ccc2nc(N(CCN(C)C)C(=O)/C=C/c3cccs3)sc2c1,39,8,0,-4,0,-7
CCOc1ccc(CN2CCCC(CNC(=O)c3ccc(F)cc3)C2)cc1CO (configuration not stated),nt,2,0,16,1,-101*
Cc1ccc(Cn2c(=O)c3cccnc3n(CC(=O)Nc3cc(Cl)ccc3C)c2=O)cc1,nt,nt,nt,8,-1,nt
c1ccc(C2=NCCCN2)cc1,29,21,-1,10,1,4
CCC(=O)N1c2ccc(S(=O)(=O)N3CCN(c4ccc([N+](=O)[O-])cc4)CC3)cc2CC1C (configuration not stated),-12,5,1,-13,-1,-99*
O=C(NCCN1CCN(C(=O)c2ccc([N+](=O)[O-])cc2)CC1)C(=O)NCc1ccccc1,44,-38,9,-3,0,-80*
CCNC(=S)N1CCC(C(=O)c2ccc3c(c2)OCCO3)CC1,6,2,?,-4,0,6
CSc1ccc(CCNC(=O)C(C)n2nc(C)c3sc4ccccc4c3c2=O)cc1 (configuration not stated),nt,nt,nt,2,1,nt
COc1ccc(-n2c3c(c(=O)[nH]c2=O)C(NS(=O)(=O)c2ccc(Cl)cc2)(C(F)(F)F)C(=O)N3)cc1 (configuration not stated),-98*,8,-3,12,0,12
Cc1cccc(C)c1OCC(O)CN1CCN(c2ccccn2)CC1 (configuration not stated),1,3,0,-4,-1,-8
Cc1onc(-c2ccccc2)c1C(=O)N1CCN(c2ccc([N+](=O)[O-])cc2)CC1,-8,nt,nt,20,0,-24
Cc1cc2oc3c(c(=O)c2cc1C)C(c1ccc(C(C)C)cc1)N(c1nc(C)c(C)s1)C3=O (configuration not stated),nt,nt,nt,-6,1,nt
CCCC(=O)N1CCN(Cc2ccc3c(c2)OCO3)CC1,0,1,-4,19,0,-4
O=C(C[n+]1cc(Br)cc(Br)c1)c1ccc2c(c1)CCCC2,nt,nt,nt,nt,-1,nt
CCN(C(=O)c1cnc(N2CCOCC2)c2ccccc12)c1cc(C)ccc1C,nt,nt,nt,11,0,nt
CCc1ccc2oc(-c3ccc(C)c(NC(=O)COc4ccccc4Cl)c3)nc2c1,nt,nt,nt,nt,0,nt
O=C(Nc1cccnc1)c1ccc(N2CCCC2)c([N+](=O)[O-])c1,-1,-17,84*,9,0,-7
CCOc1ccc(OCC)c(NS(=O)(=O)c2ccc3c(c2)CCCN3C(C)=O)c1,nt,nt,nt,1,0,nt
SMILES,hERG WT inh,TRPV1 PAM,TRPV1 ag,TRPML1 blocker,TRPML1 ag,KCNH2 3.1 inh
C=CCNC(=O)c1ccc(CN(c2ccc(OCC)cc2)S(=O)(=O)c2ccc(C)cc2)cc1,?,8,1,-8,1,-88*
Cc1cc(C)c2nc(N(CCCN(C)C)C(=O)c3ccc4c(c3)OCCO4)sc2c1,-8,-3,6,17,25,-86*
Cc1nc(C)c(C(=O)N2CCCC(C(=O)c3ccc4ccccc4c3)C2)s1 (configuration not stated),-19,1,8,14,0,1
CCCN1C2CCCC1CC(NC(=O)Nc1ccc(C(C)C)cc1)C2 (configuration not stated),-10,-9,0,47,1,-74*
C=CCC[C@H](Cc1ccc(F)cc1)C(=O)OC[C@@H](NC(=O)[C@@H](CC=C)CC(=O)N[C@@H](CO)Cc1ccccc1)C(C)(C)C,-100*,nt,nt,74,1,-17
Cc1cc2nc(SCC(=O)Nc3ccccc3C(=O)O)[nH]c2cc1C,6,20,1,3,4,-138*
Cc1ccc(Nc2nc3ccc(Cl)cc3n3cnnc23)cc1F,-127*,-2,5,25,-1,-1
CN(c1nnc(NC(=O)Nc2ccccc2C(F)(F)F)s1)C1CCCCC1,nt,nt,nt,-11,0,nt
O=C(NNC(=O)c1ccccc1O)c1ccc(S(=O)(=O)Nc2ccccc2)cc1,-88*,-1,2,-8,0,5
OC(COc1ccc(F)cc1Cl)CN1CCC(Cc2ccccc2)CC1 (configuration not stated),?,-15,-6,-2,1,-93*
Cc1ccc(Sc2cc(C(=O)NCCN(C)C)c3ccccc3n2)cc1,6,-2,0,-9,0,-96*
O=C(Nc1ccccc1F)Nc1ccccc1Br,nt,-6,?,-5,1,11
CC(C)(C)c1ccc(C(=O)Nc2ccc(C=C(C#N)C#N)cc2)cc1,-12,-16,89*,14,0,-1
Cc1cc(Cl)ccc1OCC(=O)Nc1cccc(-c2nc3ccccc3o2)c1,nt,nt,nt,nt,0,nt
CCc1cccc(-n2c(=O)c3cccnc3n2CC(=O)NCc2ccc(C)cc2)c1,nt,nt,nt,14,2,nt
Cn1cnc2c(=O)oc3ccc(S(=O)(=O)N4CCN(c5cccc(Cl)c5)CC4)cc3c21,nt,nt,nt,1,-1,nt
Cc1cc2oc(C(=O)Nc3ccc(S(=O)(=O)N(C)c4ccccc4)cc3)cc(=O)c2cc1C,nt,nt,nt,1,-1,nt
Cc1ccc(CNC(=O)c2cccc3c2C(=O)c2ccc(N4CCCCC4)cc2S3(=O)=O)cc1,-20,1,14,-7,50*,12
CC1CC(C)CN(Cc2nc(N)nc(Nc3ccccc3)n2)C1 (configuration not stated),30,4,3,1,0,-31
O=C(NCCC1=CCCCC1)c1ccc([N+](=O)[O-])cc1,0,-20,89*,17,2,-3

# Screening data as filed in PubChem BioAssay.
